In PubChem BioAssay:
The source made the active and inactive calls. Unless noted, no rule for the calls is given here.

What was measured:
[1] = tested on: Wnt5a (protein binding on small-molecule microarray); assay: small molecules binding Wnt5a protein – biophysical, small-molecule microarray, 635/667 nm fluorescence, primary screen (AID 1142); details: 635 nm fluorescence, higher = more signal;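 also: fluorescence read at 667 nm with signal to noise per printed feature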
[2] = ATP-based viability of Huh7 replicon cells – cell-based, CellTiter-Glo luminescence, basal, 48 h, cytotoxicity control for HCV replication inhibitor project, primary screen (AID 1143); details: higher = more signal, called active from +8 up or from −8 down;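 also: Huh7 hepatoma cells carrying a hepatitis C replication reporter with no stimulus; test concentration not given here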
[3] = Pseudomonas biofilm growth suppression – PAO1 strain, BacTiter-Glo luminescence, LB-PBS, primary screen (AID 1144); details: P. aeruginosa PAO1 biofilm, 12 h, higher = more signal
[4] = basal CRE-LacZ reporter activity in PC12 – cell-based, unstimulated, primary screen (AID 1145); details: no forskolin, luminescence, 4.5 h, higher = more signal, called active from +8 up or from −8 down
[5] = forskolin-driven CRE-LacZ activity in PC12 – cell-based, CRE-LacZ reporter, forskolin-stimulated, primary screen (AID 1146); details: luminescence, 4.5 h, higher = more signal, called active from +8 up or from −8 down;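 also: PC12 cells with 6xCRE LacZ reporter stimulated by forskolin 10 µM; beta-galactosidase reporter signal reflecting CREB driven transcription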
[6] = molecular target: Streptavidin (Streptomyces avidinii) (UniProt P22629); assay: compounds binding control protein streptavidin – biophysical, small-molecule microarray, 635/667 nm fluorescence, artefact control for SMM compound annotation, primary screen (AID 1147); details: higher = more signal;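 also: signal reflects streptavidin binding to arrayed compounds as a control protein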
[7] = probe aInhba binding on compound microarray – biochemical, small-molecule microarray, 635/667 nm fluorescence, primary screen (AID 1148); details: higher = more signal;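 also: score merges 667nm spot fluorescence with signal-to-noise for antibody binding to printed compounds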
Torsin-1A (Homo sapiens) [8] = molecular target: Torsin-1A (Homo sapiens) (UniProt O14656); assay: TOR1A wild-type binding on microarray – cell lysate, small-molecule microarray, lysate, 635/667 nm, primary screen (AID 1149); details: COS7 hTOR1A-WT lysate, 635 nm fluorescence, higher = more signal
Torsin-1A (Homo sapiens) [9] = molecular target: Torsin-1A (Homo sapiens) (UniProt O14656); assay: torsin A mutant lysate binding on microarrays – cell lysate, small-molecule microarray, COS7 lysate, 635/667 nm fluorescence, primary screen (AID 1150); details: COS7 hTOR1A mutant lysate, 635 nm fluorescence, higher = more signal;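 also: score pools 667 nm emission and signal to noise measuring lysate protein binding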
[10] = tested on: Sonic hedgehog protein (Shh); assay: Sonic hedgehog microarray binding compounds – biochemical, small-molecule microarray, 635/667 nm fluorescence, primary screen (AID 1151); details: 635 nm fluorescence, higher = more signal;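 also: Shh protein binding to compounds spotted on small-molecule microarray slides; score combines spot fluorescence intensity with signal-to-noise across triplicate slides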

Sequence of Torsin-1A (Homo sapiens) (O14656 whole entry, looked up): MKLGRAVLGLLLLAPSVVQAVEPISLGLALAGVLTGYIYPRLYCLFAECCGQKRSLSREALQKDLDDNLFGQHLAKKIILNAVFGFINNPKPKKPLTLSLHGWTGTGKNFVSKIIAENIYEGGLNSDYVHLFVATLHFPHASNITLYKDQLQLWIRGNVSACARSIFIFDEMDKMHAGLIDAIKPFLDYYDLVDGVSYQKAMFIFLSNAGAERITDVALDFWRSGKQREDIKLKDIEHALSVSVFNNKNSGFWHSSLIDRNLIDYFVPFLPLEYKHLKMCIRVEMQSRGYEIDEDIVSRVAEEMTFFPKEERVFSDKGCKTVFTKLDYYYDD
Sequence of Streptavidin (Streptomyces avidinii) (P22629 whole entry, looked up): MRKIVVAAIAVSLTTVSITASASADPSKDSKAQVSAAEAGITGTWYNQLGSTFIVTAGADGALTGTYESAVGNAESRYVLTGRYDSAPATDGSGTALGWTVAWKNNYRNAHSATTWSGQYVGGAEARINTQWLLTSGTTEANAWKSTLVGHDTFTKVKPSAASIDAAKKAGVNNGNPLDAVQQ

SMILES	composite z-score [1]	z-score [2]	z-score [3]	z-score [4]	z-score [5]	composite z-score [6]	composite z-score [7]	composite z-score (Torsin-1A (Homo sapiens) [8])	composite z-score (Torsin-1A (Homo sapiens) [9])	composite z-score [10]
NCCCCCCNC(=O)[C@H]1C[C@H]2C(=O)N[C@@H](Cc3ccccc3)C(=O)N2[C@H]1c1cccc(OCCO)c1	-0.0371	0.173 (inactive)	-0.687 (inactive)	-0.545 (inactive)	-0.711 (inactive)	1.09	-0.128	1.24	0.916	0.16
O=C1NC(=O)C2C1C=CC(C(O)c1ccc(I)cc1)N2Nc1ccccn1 (stereo not given)	-0.0488	0.886 (inactive)	-0.833 (inactive)	0.636 (inactive)	0.0542 (inactive)	0.242	-0.0216	0.282	0.239	-0.0484
CN(C)CCCC[C@@H]1NC(=O)[C@H]2C[C@@H](C(=O)NCCCCCN)[C@@H](c3cccc(OCCO)c3)N2C1=O	0.456	-1.01 (inactive)	0.767 (inactive)	0.155 (inactive)	0.421 (inactive)	1.13	0.495	1.99	2.15	1.28
COc1cc2c(cc1O)C(c1cccs1)N(Cc1cccc(OC(F)(F)F)c1)CC2 (stereo not given)	-0.189	-4.65 (inactive)	0.284 (inactive)	-0.644 (inactive)	-0.73 (inactive)	0.403	-0.0762	0.288	0.0814	0.251
Cc1ccc(/C=C/C=O)cc1	-0.355	0.0606 (inactive)	0.38 (inactive)	-0.141 (inactive)	0.243 (inactive)	-0.461	-0.176	-1.39	-0.357	-0.327
NCCCCCNC(=O)[C@H]1C[C@H]2C(=O)N3CCC[C@H]3C(=O)N2[C@H]1c1ccc(O)cc1	0.354	0.173 (inactive)	-0.12 (inactive)	0.285 (inactive)	0.165 (inactive)	1.23	0.336	1.66	1.09	1.65
C#CCN1[C@H](/C=C/C2CC2)[C@H](Cc2ccccc2)OC(=O)[C@@H]1Cc1ccccc1	-0.18	-3.28 (inactive)	0.854 (inactive)	1.04 (inactive)	1.29 (inactive)	-0.929	-0.0675	0.349	0.429	1.12
Cc1ccc(S(=O)(=O)N2C[C@@H](C(=O)O)[C@H](Sc3ccccc3)C[C@H]2c2ccccc2)cc1	0.731	-0.763 (inactive)	-0.103 (inactive)	-0.667 (inactive)	-0.356 (inactive)	1.26	0.0403	0.301	0.714	-0.156
CC(C)Cc1ccc(CN2CC[C@@H](N)C2)cc1	-0.544	-3.26 (inactive)	-1.53 (inactive)	-0.688 (inactive)	1.52 (inactive)	-1.27	-0.0357	-1.79	-0.677	-0.0963
CCCC=C(CCC)[C@@H](NC(=O)OCC(C)C)c1ccccc1	1.33	-3.28 (inactive)	0.173 (inactive)	0.766 (inactive)	1.43 (inactive)	0.576	0.613	0.0387	-0.0475	0.661
CC(C)=CCCC(C)=CC(O)C1C=CC2C(=O)N(c3ccccc3)C(=O)C2N1Nc1ccc(C(C)C)cc1 (stereo not given)	0.15	-0.11 (inactive)	-0.603 (inactive)	0.44 (inactive)	0.204 (inactive)	1.33	-0.0087	-0.728	-0.151	-0.309
CCCCCN1CC=CC23O[C@@H]4C=CCOC(=O)[C@@H]4[C@H]2C(=O)N(C(C)CO)[C@@H]3C1=O (stereo not given in full)	-0.614	0.463 (inactive)	0.397 (inactive)	-0.216 (inactive)	-0.315 (inactive)	-0.541	-0.128	0.909	-0.979	-0.424
COCCCNC(=O)[C@@]1(Cc2ccccc2)N=C(c2ccc(OCCCO)cc2)O[C@H]1c1ccccc1CN=[N+]=[N-]	0.419	-3.17 (inactive)	1.55 (inactive)	0.447 (inactive)	-0.929 (inactive)	0.716	0.389	0.544	0.37	-0.0164
CCOC(=O)C1=CCC(c2ccc(F)cc2)N(S(=O)(=O)c2ccc(C)cc2)C1 (stereo not given)	0.0848	-2.8 (inactive)	0.046 (inactive)	0.481 (inactive)	-0.323 (inactive)	0.407	-0.0963	0.827	0.203	-0.282
COCCOC(=O)N1C(=O)[C@@]2(c3ccccc31)[C@H](C(=O)N1CCc3cc(OC)c(OC)cc3C1)[C@H]1C(=O)O[C@H](c3ccccc3)[C@H](c3ccccc3)N1[C@@H]2c1ccc(O)cc1	0.622	-3.5 (inactive)	-0.726 (inactive)	-0.0515 (inactive)	2.99 (inactive)	1.39	-0.0889	1.06	1.31	1.96
CC(C)OC(=O)C=C1C[C@@H](c2cccc(Cl)c2)O[C@@H](c2cccc(Cl)c2)O1	-0.0889	-0.0636 (inactive)	-0.179 (inactive)	0.192 (inactive)	1.03 (inactive)	0.776	0.0956	0.686	-0.365	-1.16
CN1C(=O)C2C=CC(C(O)c3c(F)cccc3Cl)N(NC(=O)OC(C)(C)C)C2C1=O (stereo not given)	0.213	0.736 (inactive)	0.232 (inactive)	0.622 (inactive)	0.947 (inactive)	1.18	0.181	0.622	0.591	-0.0049
COc1ccccc1CN1C(=O)c2ccccc2[C@@H](C(=O)NCc2ccccc2)[C@@H]1c1ccc(CO)cc1	-0.13	-0.107 (inactive)	1.29 (inactive)	0.648 (inactive)	-1.35 (inactive)	-0.515	-0.176	0.408	0.48	0.496
CCN(CC)c1ccc(N2CC=CC34O[C@@H]5C=CCOC(=O)[C@@H]5[C@H]3C(=O)N(CCCCCCO)[C@@H]4C2=O)cc1 (stereo not given in full)	-0.452	-0.289 (inactive)	-0.593 (inactive)	-0.488 (inactive)	-1.57 (inactive)	-0.881	-0.154	0.914	0.339	-0.326
NC(=O)[C@@H]1[C@H]2C(=O)O[C@H](c3ccccc3)[C@H](c3ccccc3)N2[C@H](c2ccc(OCCO)cc2)[C@@]12C(=O)Nc1ccc(C#CC3=CCCCC3)cc12	0.0384	-6.11 (inactive)	-1.74 (inactive)	-1.28 (inactive)	-0.546 (inactive)	0.778	0.0047	0.618	0.817	1.24
COC(=O)[C@@]1(Cc2ccc(OC)cc2)[C@H]2c3cc(C(=O)N4CCCC4)n(CCc4ccc(O)c(O)c4)c3C[C@H]2CN1C(=O)c1ccccc1	-0.0111	-1.27 (inactive)	-0.128 (inactive)	1.54 (inactive)	0.706 (inactive)	0.27	0.147	-0.252	0.641	-0.349
[N-]=[N+]=Nc1ccccc1[C@H]1OC(c2ccc(OCCCO)cc2)=N[C@@]1(CCS(=O)(=O)c1ccccc1)C(=O)NCc1ccccc1	0.768	-2.65 (inactive)	0.0905 (inactive)	1.26 (inactive)	-0.504 (inactive)	1.47	0.204	0.503	0.786	0.0239
CC(C)NC(=O)[C@@H]1c2ccccc2C(=O)N(C(C)C)[C@H]1c1ccc(CO)cc1	-0.152	0.245 (inactive)	1.28 (inactive)	0.441 (inactive)	0.0729 (inactive)	-0.977	-0.193	0.0645	2.08	-0.659
CCOC(=O)C1=C[C@@H](C(C)C)N(S(=O)(=O)c2ccc(C)cc2)[C@H]1c1ccccc1F	0.197	-2.77 (inactive)	-0.0791 (inactive)	-0.527 (inactive)	-0.0445 (inactive)	1.08	0.0816	0.345	1.15	0.394
CC(C)CCC[C@@H](C)[C@H]1CC[C@@]2(C)C3=C(CC[C@]12C)[C@@]1(C)CC[C@H](OC(=O)c2ccc(C(F)(F)F)nc2)C(C)(C)C1CC3 (stereo not given in full)	0.0419	-0.878 (inactive)	-0.14 (inactive)	0.399 (inactive)	-0.121 (inactive)	0.536	0.0411	0.379	0.347	1.04
CC(=O)NCCCC[C@@H]1NC(=O)[C@H]2C[C@@H](C(=O)O)[C@@H](c3ccc(O)cc3)N2C1=O	0.176	-0.798 (inactive)	-0.0331 (inactive)	5.71 (inactive)	7.82 (inactive)	0.481	0.0589	0.928	1.69	2.02
COc1ccc([Si](C)(C)[C@@H]2[C@@H](CC(=O)N3CCC[C@H]3CO)O[C@]3(C(=O)N(Cc4cccc(I)c4)c4ccccc43)[C@H]2C)cc1	0.557	-4.27 (inactive)	0.452 (inactive)	0.12 (inactive)	-0.845 (inactive)	0.168	-0.0582	1.36	0.789	2.14
C[N+](C)(C)CCCC[C@@H]1NC(=O)[C@@H]2C[C@H](C(=O)NCCCCCCNC(=O)CS)[C@H](c3ccc(O)cc3)N2C1=O	-0.387	-0.195 (inactive)	-0.421 (inactive)	0.0165 (inactive)	1.45 (inactive)	0.553	-0.0963	0.296	0.461	0.586
COCCCNC(=O)[C@@H]1c2ccccc2C(=O)N(Cc2ccccc2)[C@H]1c1ccc(CO)cc1	0.23	0.285 (inactive)	0.397 (inactive)	0.648 (inactive)	-1.01 (inactive)	0.158	0.343	0.662	1.29	0.857
C=C(CCCC)/C(=C/C[C@@H](OC(C)=O)c1cccc(OCCO)c1)c1cnc2ccccc2c1	0.16	-0.82 (inactive)	-1.07 (inactive)	1.7 (inactive)	-0.307 (inactive)	0.0063	-0.154	1.17	0.762	2.05
